Reference: PubChem BioAssay (NCI)
The panel holds about 79,000 compounds, 15% with a hit somewhere; the sample as a whole holds those more often. Unmarked numbers belong to inactive results. Active and inactive are the calls of the source. No stated cut-off is given here; in the data, active means growth inhibition above about 70%; inactive means the rest.

Tests used:
[1] = NCI Yeast Anticancer Drug Screen. Data for the rad52 strain (AID 147);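 further: 0% = growth of vehicle-treated control cultures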; conditions: S. cerevisiae rad52 mutant growth inhibition, hits give high values
In short: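 Inhibition of yeast growth, referenced to vehicle controls, was the measured output for a strain with defective DNA damage repair.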

[2] = NCI Yeast Anticancer Drug Screen. Data for the wt1 strain (AID 149);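 further: 0% = growth of vehicle-treated wt1 cultures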; conditions: S. cerevisiae wt1 strain (SPY 50644) growth inhibition, hits give high values
In short: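 Compounds are added to wt1 yeast cultures. Growth is then measured. Inhibition is expressed relative to vehicle-treated controls.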

[3] = NCI Yeast Anticancer Drug Screen. Data for the rad50EPP+ strain (AID 151);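 further: 0% = growth of vehicle-treated control cultures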; conditions: S. cerevisiae rad50 mutant strain, hits give high values
In short: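 Genetically defined yeast (rad50EPP+, DNA damage repair alteration) is grown with compound, and inhibition of growth is expressed relative to vehicle-treated controls.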

[4] = NCI Yeast Anticancer Drug Screen. Data for the mgt1 strain (AID 153); conditions: S. cerevisiae mgt1 mutant growth inhibition, hits give high values
In short: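 In the mgt1 strain, test compounds were added and growth inhibition was determined relative to vehicle-treated controls.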

[5] = NCI Yeast Anticancer Drug Screen. Data for the rad50 strain (AID 155);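 further: 0% = growth of vehicle-only cultures of the same strain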; conditions: S. cerevisiae rad50 strain growth inhibition, hits give high values
In short: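 Inhibition values express reduced yeast growth in compound-treated cultures relative to vehicle-treated controls.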

[6] = NCI Yeast Anticancer Drug Screen. Data for the mec2-1 strain (AID 157); conditions: S. cerevisiae mec2-1 strain, hits give high values
In short: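 Each compound was tested on mec2-1 yeast, a strain altered in DNA damage repair or cell cycle control. Growth inhibition is reported relative to vehicle.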

[7] = NCI Yeast Anticancer Drug Screen. Data for the rad14 strain (AID 159);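 further: 0% = growth of vehicle-treated control cultures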; conditions: S. cerevisiae rad14 strain growth inhibition, hits give high values
In short: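 A mutant yeast strain defective in DNA damage repair is treated with compound; inhibition of its growth is scored against untreated, vehicle-exposed cultures.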

[8] = NCI Yeast Anticancer Drug Screen. Data for the sgs1 mgt1 strain (AID 161);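 further: 0% = growth of cultures given vehicle only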; conditions: S. cerevisiae sgs1 mgt1 strain, hits give high values
In short: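 Read-out: growth inhibition vs vehicle controls. Cells: mutant yeast strain deficient in DNA damage repair.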

[9] = NCI Yeast Anticancer Drug Screen. Data for the CLN2oe strain (AID 163);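 further: 0% = growth of vehicle-only control cultures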; conditions: S. cerevisiae CLN2oe strain, hits give high values
In short: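 First, the altered yeast strain was treated with each compound; second, its growth was measured; finally, inhibition was derived by comparison with vehicle controls.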

[10] = NCI Yeast Anticancer Drug Screen. Data for the cln2 rad14 strain (AID 165);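 further: 0% = growth equal to vehicle treated cultures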; conditions: S. cerevisiae cln2 rad14 strain, hits give high values
In short: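 Test compounds were added to cln2 rad14 yeast cultures; inhibition of growth was then determined by comparison with vehicle treatment.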

[11] = NCI Yeast Anticancer Drug Screen. Data for the bub3 strain (AID 167); conditions: S. cerevisiae bub3 mutant strain, hits give high values
In short: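 Steps: expose the mutant yeast strain to compound; grow alongside vehicle-treated cultures; measure growth; express inhibition against the vehicle cultures.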

[12] = NCI Yeast Anticancer Drug Screen. Data for the wt2 strain (AID 169);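 further: 0% = growth of vehicle-treated yeast cultures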; conditions: S. cerevisiae wt2 strain growth inhibition, hits give high values
In short: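 The panel's yeast strains carry defined changes in DNA repair or cell cycle genes. Each strain is grown with compound, and growth loss is scored relative to vehicle.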

[13] = NCI Yeast Anticancer Drug Screen. Data for the mlh1 strain (AID 171);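 further: 0% = growth of vehicle-treated control cultures of the same strain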; conditions: S. cerevisiae mlh1 strain growth inhibition, hits give high values
In short: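 Inhibition values reflect reduced yeast growth in the presence of compound, referenced to vehicle controls, using a strain chosen for its alteration in DNA repair or cell cycle control.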

[14] = NCI Yeast Anticancer Drug Screen. Data for the sgs1 strain (AID 173);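 further: 0% = growth of vehicle-only control cultures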; conditions: S. cerevisiae sgs1 mutant, hits give high values
In short: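 Vehicle-treated cultures served as reference for growth inhibition of a yeast strain altered in DNA damage repair or cell cycle control after compound exposure.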

[15] = NCI Yeast Anticancer Drug Screen. Data for the mlh1 rad18 strain (AID 175); conditions: S. cerevisiae mlh1 rad18 strain growth inhibition, hits give high values
In short: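 Inhibition values reflect reduced growth of mutant yeast versus vehicle-treated controls following compound exposure; the mutations affect DNA damage repair.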

[16] = NCI Yeast Anticancer Drug Screen. Data for the rad18 strain (AID 177); conditions: S. cerevisiae rad18 mutant growth inhibition, hits give high values
In short: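 Steps: expose repair-mutant yeast to compound; measure growth; express as inhibition relative to vehicle control.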

[17] = at 5.0 µM (retest, dose inferred, filed as 0.5)
[18] = at 50.0 µM (retest, dose inferred, filed as 5.0)

Which growth inhibition ([1]; at 1.2 µM) does the source give for CC(=O)N/N=C/C(C)(C)C(C)(C)/C=N/NC(C)=O here?
The growth inhibition was -1%.

What about the growth inhibition ([1]; at 3.7 µM) of the same compound?
Its growth inhibition is -5%.

And the growth inhibition ([1]; at 11.0 µM)?
The growth inhibition was -32%.

What about the growth inhibition ([1]; at 33.0 µM) of the same compound?
Its growth inhibition is 38%.

And the growth inhibition ([1]; at 100.0 µM)?
Its growth inhibition is 97% (active).

What about the growth inhibition ([2]; at 1.2 µM) of the same compound?
The growth inhibition was -3%.

What about the growth inhibition ([2]; at 3.7 µM) of the same compound?
Its growth inhibition is -5%.

And the growth inhibition ([2]; at 11.0 µM)?
The growth inhibition was 2%.

And the growth inhibition ([2]; at 33.0 µM)?
Its growth inhibition is 27%.

What about the growth inhibition ([2]; at 100.0 µM) of the same compound?
Its growth inhibition is 42%.

What about the growth inhibition ([3]; at 1.2 µM) of the same compound?
The growth inhibition was -3%.

And the growth inhibition ([3]; at 3.7 µM)?
The growth inhibition was 11%.

What about the growth inhibition ([3]; at 11.0 µM) of the same compound?
Its growth inhibition is 10%.

What about the growth inhibition ([3]; at 33.0 µM) of the same compound?
Its growth inhibition is 18%.

And the growth inhibition ([3]; at 100.0 µM)?
Its growth inhibition is 71% (active).

What about the growth inhibition ([4]; at 1.2 µM) of the same compound?
The growth inhibition was 2%.

And the growth inhibition ([4]; at 3.7 µM)?
The growth inhibition was -2%.

What about the growth inhibition ([4]; at 11.0 µM) of the same compound?
Its growth inhibition is -4%.

What about the growth inhibition ([4]; at 33.0 µM) of the same compound?
Its growth inhibition is -5%.

And the growth inhibition ([4]; at 100.0 µM)?
The growth inhibition was 6%.

And the growth inhibition ([5]; at 1.2 µM)?
The growth inhibition was -13%.

What about the growth inhibition ([5]; at 3.7 µM) of the same compound?
Its growth inhibition is -6%.

What about the growth inhibition [5, 17] of the same compound?
The growth inhibition was 4%.

And the growth inhibition ([5]; at 11.0 µM)?
Its growth inhibition is 16%.

What about the growth inhibition ([5]; at 33.0 µM) of the same compound?
The growth inhibition was 38%.

What about the growth inhibition [5, 18] of the same compound?
The growth inhibition was 51%.

And the growth inhibition ([5]; at 50.0 µM)?
Its growth inhibition is 50.5%.

What about the growth inhibition ([5]; at 100.0 µM) of the same compound?
The growth inhibition was 98% (active).

What about the growth inhibition ([6]; at 1.2 µM) of the same compound?
Its growth inhibition is 5%.

And the growth inhibition ([6]; at 3.7 µM)?
Its growth inhibition is 2%.

And the growth inhibition [6, 17]?
The growth inhibition was 4%.

And the growth inhibition ([6]; at 11.0 µM)?
The growth inhibition was 1%.

And the growth inhibition ([6]; at 33.0 µM)?
The growth inhibition was 2%.

And the growth inhibition [6, 18]?
Its growth inhibition is 39%.

And the growth inhibition ([6]; at 50.0 µM)?
Its growth inhibition is 19.2%.

What about the growth inhibition ([6]; at 100.0 µM) of the same compound?
Its growth inhibition is 11%.

What about the growth inhibition ([7]; at 1.2 µM) of the same compound?
Its growth inhibition is 3%.

What about the growth inhibition ([7]; at 3.7 µM) of the same compound?
Its growth inhibition is 2%.

And the growth inhibition ([7]; at 11.0 µM)?
The growth inhibition was 7%.

And the growth inhibition ([7]; at 33.0 µM)?
The growth inhibition was 39%.

What about the growth inhibition ([7]; at 100.0 µM) of the same compound?
Its growth inhibition is 54%.

What about the growth inhibition [8, 17] of the same compound?
Its growth inhibition is 15%.

What about the growth inhibition [8, 18] of the same compound?
Its growth inhibition is 78% (active).

What about the growth inhibition ([8]; at 50.0 µM) of the same compound?
Its growth inhibition is 70% (active).

And the growth inhibition ([9]; at 1.2 µM)?
The growth inhibition was 9%.

And the growth inhibition ([9]; at 3.7 µM)?
The growth inhibition was 11%.

What about the growth inhibition ([9]; at 11.0 µM) of the same compound?
Its growth inhibition is 11%.

What about the growth inhibition ([9]; at 33.0 µM) of the same compound?
The growth inhibition was 4%.

What about the growth inhibition ([9]; at 100.0 µM) of the same compound?
Its growth inhibition is 17%.

And the growth inhibition [10, 17]?
The growth inhibition was 2%.

What about the growth inhibition [10, 18] of the same compound?
Its growth inhibition is 20%.

What about the growth inhibition ([10]; at 50.0 µM) of the same compound?
The growth inhibition was 5.8%.

What about the growth inhibition ([11]; at 1.2 µM) of the same compound?
Its growth inhibition is -1%.

What about the growth inhibition ([11]; at 3.7 µM) of the same compound?
Its growth inhibition is -4%.

What about the growth inhibition [11, 17] of the same compound?
The growth inhibition was 0%.

What about the growth inhibition ([11]; at 11.0 µM) of the same compound?
Its growth inhibition is -4%.

What about the growth inhibition ([11]; at 33.0 µM) of the same compound?
Its growth inhibition is -7%.

And the growth inhibition [11, 18]?
Its growth inhibition is 16%.

What about the growth inhibition ([11]; at 50.0 µM) of the same compound?
Its growth inhibition is 35.4%.

And the growth inhibition ([11]; at 100.0 µM)?
The growth inhibition was 16%.

What about the growth inhibition ([12]; at 1.2 µM) of the same compound?
The growth inhibition was -1%.

What about the growth inhibition ([12]; at 3.7 µM) of the same compound?
The growth inhibition was -2%.

What about the growth inhibition ([12]; at 11.0 µM) of the same compound?
The growth inhibition was 7%.

What about the growth inhibition ([12]; at 33.0 µM) of the same compound?
Its growth inhibition is 39%.

What about the growth inhibition ([12]; at 100.0 µM) of the same compound?
The growth inhibition was 88% (active).

What about the growth inhibition ([13]; at 1.2 µM) of the same compound?
The growth inhibition was -7%.

And the growth inhibition ([13]; at 3.7 µM)?
Its growth inhibition is -5%.

What about the growth inhibition ([13]; at 11.0 µM) of the same compound?
The growth inhibition was -2%.

What about the growth inhibition ([13]; at 33.0 µM) of the same compound?
Its growth inhibition is 19%.

What about the growth inhibition ([13]; at 100.0 µM) of the same compound?
Its growth inhibition is 91% (active).

And the growth inhibition ([14]; at 1.2 µM)?
Its growth inhibition is -6%.

What about the growth inhibition ([14]; at 3.7 µM) of the same compound?
The growth inhibition was -8%.

What about the growth inhibition ([14]; at 11.0 µM) of the same compound?
The growth inhibition was 25%.

And the growth inhibition ([14]; at 33.0 µM)?
The growth inhibition was 67%.

What about the growth inhibition ([14]; at 100.0 µM) of the same compound?
The growth inhibition was 98% (active).

And the growth inhibition [15, 17]?
The growth inhibition was 11%.

And the growth inhibition [15, 18]?
The growth inhibition was 82% (active).

What about the growth inhibition ([15]; at 50.0 µM) of the same compound?
The growth inhibition was 59.4%.

And the growth inhibition ([16]; at 1.2 µM)?
The growth inhibition was -10%.

And the growth inhibition ([16]; at 3.7 µM)?
The growth inhibition was 1%.

And the growth inhibition ([16]; at 11.0 µM)?
The growth inhibition was 39%.

What about the growth inhibition ([16]; at 33.0 µM) of the same compound?
The growth inhibition was 81% (active).

And the growth inhibition ([16]; at 100.0 µM)?
The growth inhibition was 93% (active).
